Screening results deposited in PubChem by Broad Institute.
In the library only some 2.4% were active in any assay of this set; here they are far more common.
MITF act: increases MITF-driven TRPM1 promoter luciferase signal | AID 588334 | activation, % at 12.5 µM | 300,000 compounds, 0.75% hits | SK-MEL-5 TRPM1-promoter luciferase, 24 h; % of positive control, neutral wells = 0;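 active = mean activation of at least 80% with every replicate also reaching 80%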;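 also: 0% = neutral control wells and 100% = parthenolide positive control wells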
miR122 inh: blocks miR-122 activity in Huh7 sensor cells. activation (reporter increase), % at 12.5 µM. AID 602342. Huh7 miR-122 Renilla luciferase sensor, 48 h; neutral wells = 0, positive control = 100. 340,000 compounds, 0.3% hits;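 active = mean replicate activation score at least 90 and every replicate individually at or above 90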;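 also: higher luciferase means less miR-122 activity so hits act as miR-122 inhibitors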
DYRK1A inh: Dyrk1A (rat) kinase inhibition; Q63470; AID 504441; inhibition, % at 12.5 µM; ADP-Glo luminescence, NFATc1 peptide; 310,000 compounds, 0.43% hits;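 also: plate controls were vehicle with enzyme for no effect and no enzyme for full effect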
Wnt bcat act: activates Wnt/beta-catenin signaling in a reporter cell assay. activator, plate reader. activation, % at 9.35 µM. 300,000 compounds, 1.2% hits; in the data active = activation above about 30%, passing the limit was not always enough;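 also: 0% = neutral control wells and 100% = positive control wells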
NSD2 HMT inh: inhibitors of human histone methyltransferase NSD2; AID 743445; 310,000 compounds, 0.54% hits; inhibition, % at 12.5 µM; NSD2 peptide methylation, AlphaScreen, 120 min
INS-1E GSIS act: GLuc luminescence reporter in INS-1E cells, primary screen for activators of glucose-dependent secretion of insulin; INS-1E GLuc reporter insulin secretion, 2-3 h; activation, % at 16.6 µM; 370,000 compounds, 0.61% hits;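 active = lowest replicate activation of at least 40%, so every replicate reaches that level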;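 also: 0% = median of neutral control wells and 100% = median of IBMX positive control wells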
Alpha artifact: counter-screen for NSD2 inhibitors: AlphaScreen artifacts; shares compounds with NSD2 HMT inh; AlphaScreen artifact counterscreen, preloaded methylated H4 peptide; AC35, µM (series often up to 10 µM), for the others: top-dose activity change, negative = signal loss; 1,500 compounds, 9.4% hits; AID 1053174; call rule not given here
Numbers without * were called inactive; / = not tested or not shown; [ ] = remark or other dose. Rule as the data show it, unless noted: active = inhibition above about 50%; inactive = the rest.

SMILES	MITF act	miR122 inh	DYRK1A inh	Wnt bcat act	NSD2 HMT inh	INS-1E GSIS act	Alpha artifact
COc1ccc(C2C(C(=O)/C=C/c3ccco3)=C(O)C(=O)N2CCN2CCOCC2)cc1OC (centres undefined)	-8.4	-4.7	-16.4	0.4	71.7*	-7.6	-1.1%
CO[C@H]1CN(C)C(=O)c2cc(NS(=O)(=O)c3ccccc3)ccc2OC[C@@H](C)N(Cc2ccccn2)C[C@H]1C	/	7.5[16.7 µM]	/	/	/	-7.4	/
O=C1/C(=C/c2ccccc2)CN(C(=O)CCN2CCOCC2)C/C1=C\c1ccccc1	/	34.9	1.7	-24.9	68.0*	-15.8	-0.2%
C[C@@H]1CN([C@@H](C)CO)C(=O)Cc2cc(NC(=O)Nc3ccccc3)ccc2O[C@@H]1CN(C)C(=O)Nc1ccc(F)cc1	/	-0.2[16.7 µM]	/	/	/	-4.8	/
CCOC(=O)c1sc(NC(=O)COc2ccc3c(c2)OCO3)nc1C	/	-3.9	-1.3	1.1	114.0*	12.3	-1.6%
CCn1c(=O)c2cc(S(=O)(=O)NCc3ccccc3)ccc2n(CC)c1=O	-7.1	14.2	-2.5	7.0	32.4	13.5	/
COC(=O)C1=C(C)N(Cc2cccc(C(F)(F)F)c2)C(=NCc2ccc(OC)cc2)NC1c1ccccc1 (centres undefined)	/	/	/	-24.5	/	/	/
Cc1cccc(N2C(=O)C(Cl)=C(N3CCOCC3)C2=O)c1	/	-4.4	7.2	2.8	2.3	4.0	/
C[N+](C)(C)CCC(=O)N1C/C(=C/c2ccccc2)C(=O)/C(=C\c2ccccc2)C1	-0.8	/	0.5	-6.9	50.2*	-17.9	-3.9%
CNC[C@H]1Oc2c(NC(=O)NC(C)C)cccc2C(=O)N(C)C[C@@H]1C	/	/	/	/	/	0.9	/
C[C@H](CO)N1C[C@H](C)[C@H](CN(C)S(=O)(=O)c2ccc(Cl)cc2)Oc2ccc(NC(=O)Nc3cccc4ccccc34)cc2C1=O	/	-5.9[16.7 µM]	/	/	/	1.3	/
Cc1nn(CC(=O)Nc2nnc(C(C)C)s2)c(=O)c2ccccc12	-1.9	/	1.9	-8.1	59.1*	-1.4	-1.3%
COc1ccc(C(=O)Oc2ccc(/C=N/Nc3ccc(Cl)c(C(=O)O)c3)cc2OC)cc1	14.7	2.3	3.6	10.5	85.0*	7.5	-6.3%
CC(=O)Nc1cccc(C)c1	1.5	-1.7	/	3.5	/	9.1	/
C[C@H](CO)N1C[C@H](C)[C@H](CN(C)C)Oc2ncc(C3=CCCC3)cc2C1=O	/	-0.3[16.7 µM]	/	/	/	15.1	/
CO[C@@H]1CN(C)C(=O)c2cc(NC(=O)C3CCOCC3)ccc2OC[C@@H](C)N(Cc2cccnc2)C[C@H]1C	/	/	/	/	/	2.1	/
COc1ccc2c3c([nH]c2c1)[C@@H](CO)N(Cc1ccccc1F)CC31CCN(S(C)(=O)=O)CC1	/	/	/	/	/	15.8	/
Cc1ccc(OCCCC(=O)Nc2ccccc2C(F)(F)F)cc1	10.5	-4.4	-1.0	/	54.2*	/	-0.4%
CCC(=O)N1C[C@H](C)[C@H](OC)CN(C)C(=O)c2cc(NC(=O)C3CCOCC3)ccc2OC[C@H]1C	/	/	/	/	/	21.1	/
C[C@H]1CN([C@@H](C)CO)C(=O)c2cc(NC(=O)NC3CCCCC3)ccc2O[C@@H]1CN(C)C(=O)NC1CCCCC1	/	2.4[16.7 µM]	/	/	/	-0.3	/
Cc1ccc(C(=O)Cc2cc3ccccc3oc2=O)c(C)c1	34.2	/	-3.7	0.2	-1.1	15.0	/
CC(C)(C)C(=O)Nc1cccc(-c2nc3ccccc3[nH]2)c1	6.8	-2.1	14.9	0.7	1.6	/	/
COc1ccc(CN(C(=O)CN2C(=O)NC3(CCC(C)CC3)C2=O)C(C)Cc2cccs2)cc1 (centres undefined)	-4.7	-18.6	-1.2	-3.8	55.4*	-32.0	-6.7%
Nc1nc(Nc2ccccc2F)nc(NCCO)c1[N+](=O)[O-]	/	-2.7	/	4.6	60.3*	0.2	1.1%
O=C(O)Cc1cn(Cc2ccc(F)cc2)c2ccccc12	-3.4	/	7.5	-2.5	2.7	0.4	/
SMILES	MITF act	miR122 inh	DYRK1A inh	Wnt bcat act	NSD2 HMT inh	INS-1E GSIS act	Alpha artifact
CC1CN(c2nc3c(c(=O)n(Cc4ccc(Cl)cc4)c(=O)n3C)n2C)CC(C)O1 (centres undefined)	/	14.6	3.1	-7.4	116.0*	/	-1.1%
Cc1ccc(C(=O)CSc2nnc(-c3ccco3)n2Cc2ccccc2)cc1	70.5	5.3	-0.2	-0.5	-2.6	/	/
COc1ccc2c3c(n(C)c2c1)[C@H](CO)N(C(=O)Cc1ccccn1)CC31CN(CC2CCCCC2)C1	/	/	/	/	/	20.1	/
CC(=O)c1ccc(NC(=S)Nc2cccc3cnccc23)cc1	12.5	2.9	43.4	11.5	81.4*	-8.2	-8.1%
CCCCn1c(O)c(N=Nc2ccccn2)c2ccccc21	-4.4	/	-5.7	/	-2.9	-23.6	/
CCN(CC)Cc1cc(O)c(CN(CC)CC)cc1O	6.5	/	1.6	-0.3	100.4*	0.9	0.8%
COC(=O)Nc1ccc2c(c1)N(C(=O)CCN(C)C)c1ccccc1CC2	4.7	5.0	-0.4	1.4	105.0*	5.6	-2.8%
CCCc1cc(=O)[nH]c(SCc2cc(=O)oc3cc(C)c(C(C)C)cc23)n1	2.9	/	-2.3	-3.4	78.4*	/	-3.9%
C[C@@H]1CCCCO[C@H](CN(C)Cc2ccc3c(c2)OCO3)[C@@H](C)CN([C@@H](C)CO)C(=O)c2cc(N(C)C)ccc2O1	/	6.7[16.7 µM]	/	/	/	-8.1	/
Cc1c(C)c2c(OCC(=O)NCC(=O)NCC(=O)O)cc3c(c2oc1=O)CCC(C)(C)O3	-13.6	-7.0	4.2	1.7	0.0	4.2	/
COc1ccc2nc3cccc(OC)c3nc2c1	21.8	4.1	46.8	7.1	101.2*	3.5	-1.3%
C[C@@H]1CN([C@@H](C)CO)C(=O)c2cc(NC(=O)Cc3ccccc3)ccc2O[C@H]1CN(C)S(=O)(=O)c1ccc(Cl)cc1	/	-5.5[16.7 µM]	/	/	/	-7.5	/
O=C(CCCCCN1C(=O)C2C3C=CC(C3)C2C1=O)Nc1ccc2ncccc2c1 (centres undefined)	/	/	/	/	95.0*	/	-1.0%
COc1ccc(/C=N/Nc2nnc(C)n2N)cc1OC	-13.2	/	29.4	4.5	110.8*	-5.0	-2.7%
CC1=NOC(=O)/C1=C\c1ccc(-c2ccccc2Br)o1	-88.2	/	-5.8	3.7	68.9*	-20.7	-11.6%
C[C@@H]1CN([C@H](C)CO)C(=O)c2ccccc2-c2ccccc2CO[C@@H]1CN(C)C(=O)c1cc(Cl)cc(Cl)c1	/	/	/	/	/	4.5	/
CC1CN(S(=O)(=O)c2ccc(C(=O)O)cc2)CC(C)O1 (centres undefined)	3.4	-0.1	7.3	-0.7	-0.9	8.6	/
COc1ccc2c3c(n(C)c2c1)[C@H](CO)N(C(=O)c1ccccn1)CC31CCN(C)CC1	/	/	/	/	/	20.3	/
O=C(O)CCCN1C(=O)/C(=C/C=C/c2ccco2)SC1=S	-21.8	/	4.5	0.8	110.0*	17.6	-12.7%
CCOC(=O)c1c(C)[nH]c(C)c1C(=O)COC(=O)[C@@H]1CCCN1S(=O)(=O)c1ccc(Cl)cc1	-8.2	-3.1	-0.7	0.3	76.4*	-45.7	-4.8%
